Assay outcomes from PubChem BioAssay.
Sm TGR block – qHTS Assay for the Inhibitors of Schistosoma Mansoni Peroxiredoxins; AID 485364, 2010; purified TGR, DTNB reduction, TNB absorbance 405 nm; Potency, µM (titrated, usually from 114 µM), actives largely listed as inhibitors; 360,000 compounds, 3% hits; further: nearly all actives have a fitted effect of over 60% in size
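Kinetic colorimetric format: TGR-catalysed, NADPH-driven DTNB reduction monitored via TNB absorbance. Enzyme dispensed at 20 nM; compound exposure 15 min at room temperature before reaction start.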
RE007 growth inh – qHTS Assay for Inhibitors of the HIV-1 protein Vpr. S. pombe RE007 Vpr strain, BacTiter-Glo ATP luminescence, 24 h. Potency, µM (series often up to 92.2 µM), hits mostly inhibitors. 360,000 compounds, 0.21% hits. AID 651644, 2012; active means well fitted falling curve with a large enough effect; inconclusive means small, poorly fitted or top-dose-only effect; inactive means no such curve, though single readings can be large or run the other way; further: nearly all actives have a fitted effect of over 50% in size
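Fission yeast strain RE007, carrying one chromosomally integrated HIV-1 vpr copy, was seeded at OD 0.01 in PMG+AL medium with 23 nL pinned compound. After 24 h at 30 °C and 99% humidity, viability was read by BacTiter-Glo luminescence.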
FMDV antiviral – High Throughput Screening for Foot and Mouth Disease Virus Antivirals | FMDV antiviral cell-based qHTS | Potency, µM (highest dose often 57.9 µM), usual class: inhibitors | 410,000 compounds, 1.2% hits | AID 1159524, 2015; calls by dose curve; tested in HEK293T cells; further: read-out not given here; nearly all actives have a fitted effect of over 45% in size
FBPA Giardia inh – qHTS Assay for Inhibitors of Fructose-1,6-bisphosphate Aldolase from Giardia Lamblia. A8B2U2. purified Giardia FBPA. Potency, µM (titrated, usually from 59.6 µM), most hits filed as inhibitors. 290,000 compounds, 0.71% hits; further: nearly all actives have a fitted effect of over 55% in size
Target sequence (A8B2U2 whole entry, looked up): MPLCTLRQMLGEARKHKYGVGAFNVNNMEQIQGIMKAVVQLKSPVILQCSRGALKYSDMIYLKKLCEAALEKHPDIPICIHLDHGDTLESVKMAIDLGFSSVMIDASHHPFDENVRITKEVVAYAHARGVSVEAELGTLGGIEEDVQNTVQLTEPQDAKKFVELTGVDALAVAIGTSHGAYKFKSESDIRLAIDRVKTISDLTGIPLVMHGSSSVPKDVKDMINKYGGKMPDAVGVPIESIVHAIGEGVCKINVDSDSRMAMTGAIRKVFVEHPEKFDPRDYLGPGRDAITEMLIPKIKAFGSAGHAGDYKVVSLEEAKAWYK
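40 nM FBPA preincubated 10 min at RT with compound (up to 57.5 uM final), then substrate plus GAPDH/TPI/NAD/arsenate coupling and diaphorase/resazurin added. Fluorescence read after 20 min at RT, 525/598 nm.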
HCMV inh – qHTS Assay for inhibitors of the human cytomegalovirus (HCMV) | HFF cells, HCMV-luciferase reporter, 72 h; hits give low values | activity change, negative = inhibition, % at 57.5 µM | 410,000 compounds, 4.5% hits; in the data active means activity change below about -60%; inconclusive means no clear call, values can overlap the other calls; inactive means above about -39%
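Human foreskin fibroblasts infected with luciferase-reporter HCMV at MOI 1 PFU/cell, compounds at two doses. Luciferase measured 72 h post infection; normalized to buffer-only basal and Salinomycin (10uM) controls.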
Tb PYK inh – qHTS of Trypanosoma Brucei Inhibitors | pyruvate kinase (Trypanosoma brucei), Q57TT1 | 410,000 compounds, 0.12% hits | TbPYK enzyme, Kinase-Glo Plus ATP luminescence, 45 min | Potency, µM (highest dose often 76.8 µM), hits mostly inhibitors; further: nearly all actives have a fitted effect of over 50% in size
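Quantitative HTS: titrated library compounds versus trypanosomal pyruvate kinase in TEA buffer (pH 7.2) containing KCl, MgCl2, BSA and Tween-20. Reactions were initiated with ADP, 130 uM final. Kinase-Glo Plus luminescence was read after 45 min at RT.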
Hits are given with their value; 0 = inactive; ? = inconclusive; - = no result given; + = active, no number; [ ] = another dose, or the depositor's remark. Rows were chosen to be rich in hits. Some 7.7% of all compounds tested hit in one or more screens of this group. Unless noted, the call rests on the fitted dose curve; in most records, active means well fitted curve in the direction sought with a large enough effect; inconclusive means small, poorly fitted or top-dose-only effect, or another doubt; inactive means no such curve, though single readings can be large; an effect the other way counts as inactive or inconclusive.

SMILES	Sm TGR block	RE007 growth inh	FMDV antiviral	FBPA Giardia inh	HCMV inh	Tb PYK inh
Cc1ccc(C(=O)Nc2nnc(S(=O)(=O)N3CCCCCC3)s2)cc1	0	0	0	0	0	0
CCc1ccccc1S(=O)(=O)Cc1ccc(C(=O)NCCc2ccc(C)cc2)o1	0	-	0	-	0	0
COc1ccc(C(=O)NCCSc2c[nH]c3ccccc23)cc1OC	0	-	0	-	0	0
Cc1ccc(S(=O)(=O)c2cnc(SC(C)C(=O)Nc3ccccc3)[nH]c2=O)cc1 (centres undefined)	0	-	0	-	0	0
N#CC(C(=O)C1CCCCC1)c1nc2ccccc2[nH]1 (centres undefined)	0	0	-	0	-99.1	0
COC(=O)c1ccc(C(NC(=O)OCc2ccccc2)/C(F)=C/[C@@H](C)C(=O)NCc2cccnc2)cc1 (some centres undefined)	-	-	-	0	-	-
c1ccc2c(c1)Nc1ccncc1S2	0	0	0	?	-71	0
CCOC(=O)c1c(C)[nH]c(C)c1C(=O)COC(=O)/C=C/c1ccc(OC)cc1	0	0	?	-	0	0
COc1ccc(CCn2c(C)cc(C(=O)CSc3nc(N)cc(=O)[nH]3)c2C)cc1	0	0	18µM	0	-95	0
Cc1ccc(C(=O)/C=C/C(=O)c2ccc(C)cc2)cc1	2.2µM	0	?	0	0	?
Cc1cc(C)cc(NC(=O)CCCn2c(=O)c3cccn3c3ccccc32)c1	0	-	0	-	0	0
Cc1ccc(-c2noc(CN(C3CCCCC3)S(=O)(=O)c3ccc(Cl)cc3)n2)cc1	0	-	0	-	0	0
Cc1nc(NCc2ccccc2)c2nc(-c3ccccc3)n(CCCN3CCOCC3)c2n1	-	-	-	0	-	-
Cc1cccc(C(=O)NC(Oc2ccccc2)C(Cl)(Cl)Cl)c1 (centres undefined)	0	0	0	0	0	0
CCCC(=O)O[C@]1(C(=O)CCl)[C@H](C)C[C@@H]2[C@H]3CCC4=CC(=O)C=C[C@]4(C)[C@@]3(F)C(=O)C[C@@]21C	-	-	-	-	-	0
COc1ccc(Nc2oc(/C=C/c3cc(OC)c(OC)c(OC)c3)nc2C#N)cc1	0	-	0	-	0	0
COc1ccccc1/C=C/C=N/NC(=O)c1cc(-c2ccco2)[nH]n1	7.1µM	0	0	0	0	0
CCOP(=O)(C1=C(O)C(=O)C(C(C)(C)C)=CC1=O)c1ccccc1 (centres undefined)	1.4µM	0	?	?	0	?
CC(=O)Nc1ccc(NC(=S)NC(=O)c2cc3ccccc3o2)cc1	0	0	0	0	0	0
FC(F)(F)c1nc(N2CCCC2)ncc1-c1nnnn1-c1ccc(Cl)cc1	0	0	?	0	-65.1	0
O=C(Nc1cccc(S(=O)(=O)NC2=NCCCCC2)c1)c1cc(-c2ccccc2)nc2ccccc12	0	0	0	0	0	0
COC(=O)c1ccc([C@H]2C=C(C(=O)O)O[C@@H](OCc3ccc(CO)cc3)C2)cc1	10µM	0	0	0	0	0
COc1ccc2nc(N3C(=O)CNC3=S)sc2c1	0	0	0	?	-69	0
CN(C)CC[C@@](O)(c1ccccc1)c1ccccc1Cl	-	-	-	-	-	0
COc1ccc(C(=O)c2sc3nc(C)cc(-c4cccs4)c3c2N)cc1	0	0	0	0	0	0
SMILES	Sm TGR block	RE007 growth inh	FMDV antiviral	FBPA Giardia inh	HCMV inh	Tb PYK inh
CCOC(=O)c1cnc(-c2ccccc2)nc1Oc1ccc(Cl)cc1	0	0	0	0	0	0
C=C(C(=O)c1ccccc1)C(CC(=O)c1ccccc1)c1ccccc1 (centres undefined)	0	0	18µM	0	-101	0
N[C@@H](Cc1cc(Br)c(O)c(Br)c1)C(=O)O	25.1µM	-	-	?	-	-
Cc1ccc(C)c(OCC(O)CN2CCN(CCN3C(=O)c4cccc5cccc(c45)C3=O)CC2)c1 (centres undefined)	0	0	25µM	0	-84	0
CC(NC(=O)C1CCCN1C(=O)CN)C(=O)O (centres undefined)	-	-	-	0	-	-
CCOC(=O)c1c(C)[nH]c(C)c1C(=O)COC(=O)/C=C/c1ccco1	32µM	0	0	-	0	0
O=C(NC1CCCC1)c1cccc(NC(=O)c2ccco2)c1	0	0[3.69 µM]	0	0	-107	-
c1ccc(N/N=C(\Cc2nc3ccccc3[nH]2)c2ccccc2)cc1	0	0	0	0	0	0
CC1(C)CC(=O)C(C=NCCN2CCN(C(=O)NC34CC5CC(CC(C5)C3)C4)CC2)=C(O)C1	35.5µM	0	0	0	0	0
O=c1c2ccc(F)cc2sn1-c1ccccc1	-	0	0	-	0	10µM
NS(=O)(=O)c1cccc(NS(=O)(=O)c2ccc(/C=C/C(=O)O)cc2)c1	25.1µM	0	0	0	0	0
NC(=O)CN1CCN(CCN2C(=O)c3cccc4cccc(c34)C2=O)CC1	0	0	0	0	?	0
COc1ccc(CCN2C(=O)C3C4C=CC(C3C2=O)C2C(=O)N(CCc3ccc(OC)c(OC)c3)C(=O)C42)cc1OC (centres undefined)	0	0	?	0	-94	0
Cc1cc(C)c(S(=O)(=O)NCC(c2ccc(N(C)C)cc2)N2CCOCC2)c(C)c1 (centres undefined)	0	-	0	-	0	0
Cc1ccc(/C=C/C(=O)c2ccc(C)cc2)cc1	0	0	0	0	0	0
COc1ccc(Oc2ncc3nc(CCc4ccccc4)c(=O)n(C[C@H]4CCCO4)c3n2)cc1	-	-	0	0	-	-
CCOc1ccc(OCC)c(NC(=O)c2nnn(Cc3cc(Br)ccc3OC)c2N)c1	0	-	0	-	0	0
COC(=O)c1c(Oc2ccc(Br)cc2)nnc(-c2ccccc2)c1-c1ccccc1	0	-	?	-	0	0
CCc1nn2c(=O)c(S(=O)(=O)Nc3ccc(C)c(C)c3)c(C)nc2s1	0	-	0	-	-87.6	0
Oc1ccc(C[C@H]2CN([C@@H](Cc3ccc(O)cc3)CN3CCC[C@@H]3CN3C(=S)NC[C@@H]3Cc3ccccc3)C(=S)N2CCc2ccccc2)cc1	-	0	0	-	0	0
